Measured values published in PubChem BioAssay.
Calls of active or inactive are those of the source.

Legend:
[1] = test system: PRMT1 (protein arginine N-methyltransferase 1); test: small molecules binding arginine methyltransferase PRMT1 – biochemical, small-molecule microarray, 635 nm fluorescence, primary screen (AID 1088); conditions: higher = more signal;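 further: binding of Prmt1 protein to compounds spotted on small-molecule microarray slides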
[2] = growth effects on S. cerevisiae YJM789 – YJM789 clinical isolate, OD600, 24 h, basal, primary screen (AID 1089); conditions: higher = more signal, called active from +8 up or from −8 down;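 further: growth of clinical yeast isolate S. cerevisiae YJM 789 seeded 1000 cells per well; test concentration not given here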
[3] = S. pombe growth modifiers, basal conditions – strain 972, OD600, 24 h, no modulator, primary screen (AID 1090);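 further: basal condition with compound alone and no growth modifier present; test concentration not given here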; conditions: S. pombe 972 growth, higher = more signal, called active from +8 up or from −8 down
[4] = budding yeast growth modifiers under rapamycin – strain BY4716, OD600, 96 h, primary screen (AID 1091); further: test concentration not given here; conditions: S. cerevisiae BY4716 + rapamycin, higher = more signal, called active from +8 up or from −8 down
[5] = target: Torsin-1A-interacting protein 2 (Homo sapiens) (UniProt Q8NFQ8); test: small molecules binding lysate-expressed LULL1 – cell lysate, human LULL1 lysate, 635/667 nm fluorescence, primary screen (AID 1092); conditions: small-molecule microarray, hLULL1 lysate binding, 635 nm fluorescence; higher = more signal;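 further: probe is lysate of COS7 cells overexpressing human LULL1; score merges per-feature 667 nm fluorescence with signal-to-noise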
Chain of Torsin-1A-interacting protein 2 (Homo sapiens) (Q8NFQ8 whole entry, looked up): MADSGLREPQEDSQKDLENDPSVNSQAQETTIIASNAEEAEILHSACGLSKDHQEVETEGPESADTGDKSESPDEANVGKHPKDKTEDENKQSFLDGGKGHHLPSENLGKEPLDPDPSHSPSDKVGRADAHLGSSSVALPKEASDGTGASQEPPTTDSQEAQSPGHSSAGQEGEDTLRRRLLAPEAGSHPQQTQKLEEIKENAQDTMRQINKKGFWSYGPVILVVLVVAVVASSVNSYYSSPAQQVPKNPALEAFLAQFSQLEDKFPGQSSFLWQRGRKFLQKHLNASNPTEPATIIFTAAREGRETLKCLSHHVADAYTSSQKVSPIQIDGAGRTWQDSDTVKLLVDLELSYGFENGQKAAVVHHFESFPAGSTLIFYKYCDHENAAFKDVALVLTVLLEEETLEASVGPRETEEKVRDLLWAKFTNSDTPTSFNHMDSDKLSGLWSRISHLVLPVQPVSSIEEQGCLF

[6] = optical density change of DRC41 E. coli – strain DRC41, OD650, 24 h, E. coli filamentation project, primary screen (AID 1093);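 further: MC1000 strain lacking acrAB efflux and sulA so SOS filamentation is blocked; test concentration not given here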; conditions: E. coli DRC41 growth, higher = more signal, called active from +8 up or from −8 down
[7] = probe aLefty2 binding to arrayed compounds – biochemical, biotinylated probe, 635/667 nm fluorescence, primary screen (AID 1094); conditions: small-molecule microarray, higher = more signal;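 further: score merges spot fluorescence near 667 nm with spot signal-to-noise ratio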
[8] = test system: Noggin (protein binding on small-molecule microarray); test: small molecules binding Noggin protein – biochemical, 635/667 nm fluorescence, primary screen (AID 1095); conditions: 635 nm fluorescence, higher = more signal;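 further: score merges 667 nm feature fluorescence with signal to noise over triplicate slides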
[9] = target: Neurogenic locus notch homolog protein 3 (Homo sapiens) (UniProt Q9UM47); test: small molecules binding NOTCH3 protein – biochemical, 635/667 nm fluorescence, primary screen (AID 1096); conditions: small-molecule microarray, 635 nm fluorescence, higher = more signal
Chain of Neurogenic locus notch homolog protein 3 (Homo sapiens) (Q9UM47 whole entry, looked up): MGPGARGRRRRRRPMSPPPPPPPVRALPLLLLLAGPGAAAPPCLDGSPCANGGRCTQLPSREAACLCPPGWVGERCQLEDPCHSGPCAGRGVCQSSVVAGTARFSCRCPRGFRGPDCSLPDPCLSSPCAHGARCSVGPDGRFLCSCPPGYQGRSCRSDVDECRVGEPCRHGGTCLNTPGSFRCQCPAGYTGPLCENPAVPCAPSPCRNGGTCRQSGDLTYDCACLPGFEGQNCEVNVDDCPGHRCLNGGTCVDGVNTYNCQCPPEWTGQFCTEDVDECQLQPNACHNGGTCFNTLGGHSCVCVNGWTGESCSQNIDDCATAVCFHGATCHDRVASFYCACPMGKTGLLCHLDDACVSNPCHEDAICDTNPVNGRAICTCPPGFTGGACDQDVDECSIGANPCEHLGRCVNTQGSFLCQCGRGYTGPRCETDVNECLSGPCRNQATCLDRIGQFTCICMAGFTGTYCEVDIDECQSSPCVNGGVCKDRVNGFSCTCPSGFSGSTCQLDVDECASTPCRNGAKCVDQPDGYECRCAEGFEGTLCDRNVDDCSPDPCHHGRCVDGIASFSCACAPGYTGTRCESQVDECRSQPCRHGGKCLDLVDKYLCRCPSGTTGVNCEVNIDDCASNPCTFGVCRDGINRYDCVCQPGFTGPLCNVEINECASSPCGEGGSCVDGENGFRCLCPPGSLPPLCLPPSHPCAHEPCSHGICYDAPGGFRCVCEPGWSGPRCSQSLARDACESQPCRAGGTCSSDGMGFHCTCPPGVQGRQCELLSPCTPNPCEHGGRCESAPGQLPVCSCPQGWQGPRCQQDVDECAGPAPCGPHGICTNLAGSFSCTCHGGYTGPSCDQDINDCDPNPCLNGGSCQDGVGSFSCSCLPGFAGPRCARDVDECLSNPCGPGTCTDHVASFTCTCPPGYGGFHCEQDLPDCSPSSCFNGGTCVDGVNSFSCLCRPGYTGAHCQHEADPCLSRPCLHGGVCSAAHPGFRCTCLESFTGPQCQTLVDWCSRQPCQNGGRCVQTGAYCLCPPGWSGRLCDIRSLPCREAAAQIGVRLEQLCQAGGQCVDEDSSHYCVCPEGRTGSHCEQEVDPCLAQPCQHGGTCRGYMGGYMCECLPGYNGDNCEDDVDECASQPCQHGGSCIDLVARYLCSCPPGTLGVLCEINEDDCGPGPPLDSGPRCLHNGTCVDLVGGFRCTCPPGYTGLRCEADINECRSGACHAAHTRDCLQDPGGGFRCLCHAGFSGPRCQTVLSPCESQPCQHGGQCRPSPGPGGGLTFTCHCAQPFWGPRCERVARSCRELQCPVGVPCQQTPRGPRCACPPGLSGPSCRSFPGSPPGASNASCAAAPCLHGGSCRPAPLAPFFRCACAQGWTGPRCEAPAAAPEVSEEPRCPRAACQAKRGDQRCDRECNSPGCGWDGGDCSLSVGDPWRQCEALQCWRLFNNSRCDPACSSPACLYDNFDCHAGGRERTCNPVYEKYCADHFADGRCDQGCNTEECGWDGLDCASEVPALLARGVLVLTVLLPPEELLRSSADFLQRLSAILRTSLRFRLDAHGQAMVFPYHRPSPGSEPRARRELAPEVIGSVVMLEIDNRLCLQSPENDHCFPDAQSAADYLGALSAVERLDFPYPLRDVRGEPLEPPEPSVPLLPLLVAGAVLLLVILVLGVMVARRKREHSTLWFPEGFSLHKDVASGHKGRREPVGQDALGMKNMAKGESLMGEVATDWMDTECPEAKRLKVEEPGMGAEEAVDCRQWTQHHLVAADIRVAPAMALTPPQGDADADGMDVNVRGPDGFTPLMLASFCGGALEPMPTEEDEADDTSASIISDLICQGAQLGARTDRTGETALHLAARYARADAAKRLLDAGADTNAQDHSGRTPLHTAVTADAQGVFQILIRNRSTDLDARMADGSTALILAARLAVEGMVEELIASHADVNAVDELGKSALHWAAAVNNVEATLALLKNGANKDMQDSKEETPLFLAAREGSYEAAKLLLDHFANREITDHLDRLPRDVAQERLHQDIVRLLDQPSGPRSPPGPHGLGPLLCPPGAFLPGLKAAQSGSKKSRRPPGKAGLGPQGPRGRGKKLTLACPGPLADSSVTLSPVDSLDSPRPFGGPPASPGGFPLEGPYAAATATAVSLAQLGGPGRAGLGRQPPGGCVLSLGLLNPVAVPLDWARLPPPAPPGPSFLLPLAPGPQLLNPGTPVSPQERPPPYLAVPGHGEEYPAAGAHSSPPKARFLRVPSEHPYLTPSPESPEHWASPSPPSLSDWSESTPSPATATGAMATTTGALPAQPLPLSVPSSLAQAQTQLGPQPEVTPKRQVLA

[10] = probe aEGFR binding to arrayed compounds – biochemical, biotinylated probe, 635/667 nm fluorescence, primary screen (AID 1097); conditions: small-molecule microarray, higher = more signal;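 further: probe is a biotinylated anti-EGFR antibody binding compounds printed on slides; score combines fluorescence near 667 nm and signal to noise of each spot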
[11] = test system: Plasmodium falciparum Sir2 (PF13_0152, Sir2A); test: Plasmodium falciparum Sir2A binding compounds – biochemical, small-molecule microarray, 635 nm fluorescence, primary screen (AID 1098); conditions: fluorescence 635 nm, higher = more signal;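 further: score merges spot fluorescence intensity with its signal-to-noise ratio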
[12] = probe aDKK1 binding to arrayed compounds – biochemical, biotinylated probe, 635/667 nm fluorescence, primary screen (AID 1099); conditions: small-molecule microarray, higher = more signal;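 further: score merges 667nm spot fluorescence with signal to noise across triplicate slides; reference of the scale not given here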
[13] = probe aCHRDL2 binding to arrayed compounds – biochemical, biotinylated probe, 635/667 nm fluorescence, primary screen (AID 1100); conditions: small-molecule microarray, higher = more signal
[14] = change in splice reporter luminescence, either direction, cell-based, HEK293, spliceosome inhibition project, primary screen (AID 1101); conditions: HEK293 splicing luciferase reporter, 24 h, higher = more signal, called active from +8 up or from −8 down;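 further: HEK293 cells carrying a splicing-competent luciferase reporter gene; test concentration not given here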
[15] = target: Fibroblast growth factor 10 (Homo sapiens) (UniProt O15520); test: compounds binding fibroblast growth factor 10 – biochemical, small-molecule microarray, 635 nm fluorescence, primary screen (AID 1102); conditions: FGF10 binding, fluorescence 635 nm, higher = more signal
Chain of Fibroblast growth factor 10 (Homo sapiens) (O15520 whole entry, looked up): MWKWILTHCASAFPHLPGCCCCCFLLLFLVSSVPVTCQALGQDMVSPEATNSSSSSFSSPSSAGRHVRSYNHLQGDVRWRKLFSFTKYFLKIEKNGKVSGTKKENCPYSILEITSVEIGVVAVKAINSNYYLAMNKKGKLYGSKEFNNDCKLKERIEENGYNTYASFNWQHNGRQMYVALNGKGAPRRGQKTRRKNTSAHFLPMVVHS

[16] = test system: glycogen synthase kinase-3 (GSK3A per assay name; protocol says GSK3B); test: compounds binding glycogen synthase kinase-3 – biochemical, small-molecule microarray, 635 nm fluorescence, GSK3A, primary screen (AID 1103); conditions: fluorescence 635 nm, higher = more signal; further: the record names both GSK3A and GSK3B
[17] = target: Epidermal growth factor receptor (Homo sapiens) (UniProt P00533); test: compounds binding epidermal growth factor receptor – biochemical, small-molecule microarray, 635 nm fluorescence, primary screen (AID 1104); conditions: EGFR binding, higher = more signal;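 further: score merges 667 nm emission intensity with spot signal to noise over triplicate slides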
Chain of Epidermal growth factor receptor (Homo sapiens) (P00533 whole entry, looked up): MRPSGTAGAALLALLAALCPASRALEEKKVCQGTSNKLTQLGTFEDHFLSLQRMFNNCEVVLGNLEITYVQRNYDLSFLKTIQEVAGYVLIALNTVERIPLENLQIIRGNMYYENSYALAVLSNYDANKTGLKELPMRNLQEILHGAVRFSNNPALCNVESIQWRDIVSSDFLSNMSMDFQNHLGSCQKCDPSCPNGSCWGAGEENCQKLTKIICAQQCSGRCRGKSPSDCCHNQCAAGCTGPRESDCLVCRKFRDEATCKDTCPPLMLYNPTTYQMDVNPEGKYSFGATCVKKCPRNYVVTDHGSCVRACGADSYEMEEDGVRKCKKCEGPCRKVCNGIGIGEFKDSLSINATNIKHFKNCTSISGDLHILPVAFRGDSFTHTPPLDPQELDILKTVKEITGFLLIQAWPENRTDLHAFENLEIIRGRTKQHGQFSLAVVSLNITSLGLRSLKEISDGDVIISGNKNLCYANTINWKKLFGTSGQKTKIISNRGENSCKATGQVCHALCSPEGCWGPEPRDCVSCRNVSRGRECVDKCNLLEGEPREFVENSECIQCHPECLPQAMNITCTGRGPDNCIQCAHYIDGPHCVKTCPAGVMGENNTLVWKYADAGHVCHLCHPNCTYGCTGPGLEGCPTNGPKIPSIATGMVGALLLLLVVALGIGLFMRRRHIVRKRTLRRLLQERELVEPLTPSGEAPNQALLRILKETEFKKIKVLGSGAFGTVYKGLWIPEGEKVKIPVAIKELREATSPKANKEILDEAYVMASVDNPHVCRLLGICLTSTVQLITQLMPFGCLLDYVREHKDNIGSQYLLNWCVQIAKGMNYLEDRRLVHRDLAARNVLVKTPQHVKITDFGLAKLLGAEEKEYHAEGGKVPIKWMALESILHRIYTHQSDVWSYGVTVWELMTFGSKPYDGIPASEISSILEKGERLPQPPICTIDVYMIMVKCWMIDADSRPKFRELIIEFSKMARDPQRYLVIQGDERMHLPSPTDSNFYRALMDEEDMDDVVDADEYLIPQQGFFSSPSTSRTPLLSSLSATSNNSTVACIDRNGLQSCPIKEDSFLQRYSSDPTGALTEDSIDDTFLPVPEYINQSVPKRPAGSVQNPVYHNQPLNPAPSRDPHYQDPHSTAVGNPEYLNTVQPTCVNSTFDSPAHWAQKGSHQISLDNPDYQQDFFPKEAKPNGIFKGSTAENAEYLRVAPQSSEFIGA

[18] = target: Follistatin-related protein 3 (Homo sapiens) (UniProt O95633); test: compounds binding follistatin-related protein 3 – biochemical, small-molecule microarray, 635 nm fluorescence, primary screen (AID 1105); conditions: FSTL3 binding, higher = more signal;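 further: score merges emission near 667 nm and signal to noise per printed spot across three slides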
Chain of Follistatin-related protein 3 (Homo sapiens) (O95633 whole entry, looked up): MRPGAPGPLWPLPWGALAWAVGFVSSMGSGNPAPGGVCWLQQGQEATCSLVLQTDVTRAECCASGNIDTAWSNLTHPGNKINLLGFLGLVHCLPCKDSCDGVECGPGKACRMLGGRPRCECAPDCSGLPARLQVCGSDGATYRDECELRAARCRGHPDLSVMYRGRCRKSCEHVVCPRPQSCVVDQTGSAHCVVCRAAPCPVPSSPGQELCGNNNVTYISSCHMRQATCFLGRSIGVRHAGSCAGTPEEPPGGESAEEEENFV

[19] = target: Dickkopf-related protein 1 (Homo sapiens) (UniProt O94907); test: small molecules binding DKK1 protein – biochemical, small-molecule microarray, 635 nm fluorescence scan, primary screen (AID 1106); conditions: higher = more signal;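 further: score merges emission near 667 nm with signal to noise over three replicate slides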
Chain of Dickkopf-related protein 1 (Homo sapiens) (O94907 whole entry, looked up): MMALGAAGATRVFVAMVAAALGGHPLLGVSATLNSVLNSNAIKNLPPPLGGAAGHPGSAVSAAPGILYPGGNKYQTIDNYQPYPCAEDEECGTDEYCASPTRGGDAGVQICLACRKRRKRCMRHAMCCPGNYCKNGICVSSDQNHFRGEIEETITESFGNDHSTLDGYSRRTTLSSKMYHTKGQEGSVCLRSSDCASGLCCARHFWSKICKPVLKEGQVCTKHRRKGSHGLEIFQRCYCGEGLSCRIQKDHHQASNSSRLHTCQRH

[20] = test system: Inhibin beta A chain (activin A); test: small molecules binding activin A – biochemical, small-molecule microarray, 635 nm fluorescence scan, primary screen (AID 1107); conditions: INHBA, higher = more signal;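 further: mouse activin A protein probed at 4.33 µg/mL on printed slides; score merges bound-protein fluorescence near 667 nm with spot signal-to-noise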

Row | SMILES | composite z-score [1] | z-score [2] | z-score [3] | z-score [4] | composite z-score [5] | z-score [6] | composite z-score [7] | composite z-score [8] | composite z-score [9] | composite z-score [10] | composite z-score [11] | composite z-score [12] | composite z-score [13] | z-score [14] | composite z-score [15] | composite z-score [16] | composite z-score [17] | composite z-score [18] | composite z-score [19] | composite z-score [20]
1 | COC(=O)CC=C[C@@H](C)[C@@H](C=NO[C@@H]1O[C@H](COC(C)=O)[C@@H](OC(C)=O)[C@H](OC(C)=O)[C@H]1OC(C)=O)NS(=O)(=O)c1ccc(C)cc1 | 1.41 | 0.0457 (inactive) | -0.23 (inactive) | -0.615 (inactive) | -0.147 | -1.32 (inactive) | -0.134 | 0.521 | 0.545 | -0.152 | -0.119 | -0.268 | -0.645 | -0.15 (inactive) | 0.626 | -0.448 | 0.504 | -0.212 | 0.833 | -1.58
2 | O=c1n(Cc2cc3c(cc2Cl)OCO3)c(=O)n2n1CC[C@@H]1C(=NOC[C@@H](O)COCc3ccco3)[C@H]3O[C@H]3[C@@H](O)[C@@H]12 | 0.101 | 1.52 (inactive) | 0.807 (inactive) | 1.24 (inactive) | 0.177 | 0.283 (inactive) | -0.286 | 0.323 | 0.667 | -0.0976 | 0.461 | -0.0876 | -0.454 | 0.115 (inactive) | 0.246 | 0.532 | 0.349 | 0.596 | 0.538 | 0.217
3 | COc1ccc(O[C@H]2C=C[C@@H](c3ccccc3)O[C@@H]2COC(=O)CCC(C)=NOC(C)CN2CCCc3nc(C)c(C)cc32)cc1 (stereo not given in full) | 1.35 | 0.194 (inactive) | -0.629 (inactive) | -0.0642 (inactive) | 1.36 | 1.43 (inactive) | -0.0345 | 0.755 | 1.01 | -0.0106 | 0.817 | -0.176 | -0.433 | 0.063 (inactive) | 0.753 | 1.03 | 0.517 | 0.889 | 0.524 | 0.465
4 | COCCNC(=O)OCC1CCCC2(CC(OC(=O)NCc3ccc4c(c3)OCO4)CC(CCC(=O)N[C@@H](C)C(=O)OC)O2)O1 (stereo not given in full) | 1.52 | -0.05 (inactive) | 1.02 (inactive) | -0.62 (inactive) | 1.55 | -0.427 (inactive) | -0.161 | 0.54 | 1.1 | -0.0286 | 0.742 | -0.205 | -0.634 | 0.442 (inactive) | 0.696 | 0.953 | 0.696 | 1.31 | 0.518 | 0.0253
5 | CCOC(=O)CCN1C(=O)[C@H]2[C@H]3[C@H](O)[C@H](O)CC(=NOCc4ccccc4)[C@H]3CC[C@H]2C1=O | -0.112 | 0.819 (inactive) | 1.04 (inactive) | 0.492 (inactive) | 0.374 | 1.08 (inactive) | 0.58 | -0.316 | -0.665 | 0.276 | 0.1 | 1.27 | 1.32 | 0.509 (inactive) | -0.556 | -0.395 | 0.193 | -0.828 | -1.06 | 0.288
6 | CO[C@@H]1C=CCC(=O)N[C@@H](C)C(=O)OC[C@@H](OC)[C@H](C)CCCC(=O)OC[C@H]1C | 1.44 | -0.465 (inactive) | -0.111 (inactive) | -1.17 (inactive) | -2.13 | 0.976 (inactive) | -0.153 | 1.91 | -1.04 | -0.0485 | 1.55 | -0.352 | -1.05 | -0.646 (inactive) | 0.473 | 0.0516 | 1.08 | 1.22 | 1.64 | 1.23
7 | C[C@@H]1CC[C@H]2C(=O)O[C@@H](COc3ccc(C(C)(C)C)cc3)CN2[C@@H]1c1ccc(Br)cc1 | -0.118 | 0.228 (inactive) | -0.492 (inactive) | 0.147 (inactive) | -0.158 | -0.0121 (inactive) | 0.464 | -0.835 | -0.91 | -0.0946 | -0.0295 | -0.339 | -0.0805 | -0.36 (inactive) | -0.828 | -0.796 | -0.291 | -0.964 | -0.924 | 0.011
8 | CC(C)(C)N1C(=O)[C@H]2[C@H]3[C@H](O)[C@H](O)CC(=NO[C@@H]4O[C@H](CO)[C@@H](O)[C@H](O)[C@H]4O)[C@H]3CC[C@H]2C1=O | 0.693 | 0.768 (inactive) | -1.05 (inactive) | -0.235 (inactive) | 0.959 | -0.864 (inactive) | -0.0603 | 0.593 | 0.155 | 0.0334 | 0.0937 | -0.215 | -0.38 | 0.543 (inactive) | 0.16 | -0.524 | 0.408 | 0.487 | 0.639 | 1.35
9 | Cc1ccc(S(=O)(=O)n2c3ccccc3c3nnc(C(=O)c4ccccc4)nc32)cc1 | -0.875 | -0.232 (inactive) | -0.683 (inactive) | 0.881 (inactive) | -0.0929 | 0.878 (inactive) | -0.122 | 0.0828 | -0.467 | 0.0099 | -0.0568 | -0.153 | -0.22 | -1.04 (inactive) | 0.328 | 0.0643 | 0.494 | 0.511 | 0.563 | 0.546
10 | C#CCCCON=C1[C@H]2CCn3c(=O)n(-c4ccccc4)c(=O)n3[C@H]2[C@H](O)[C@@H]2O[C@H]12 | 0.192 | -1.65 (inactive) | -0.813 (inactive) | -0.864 (inactive) | 0.463 | -0.623 (inactive) | -0.202 | 0.422 | 0.496 | -0.0938 | 0.164 | 0.238 | -0.615 | -1.65 (inactive) | 0.291 | 0.621 | 0.537 | 0.725 | 0.521 | 0.127
